Rows were chosen to be rich in hits. Some 2.2% of all compounds tested hit in one or more screens of this group.
IEC-6 cytotox = counter-screen for KLF5 inhibitors: cytotoxicity in IEC-6 cells. IEC-6 cytotoxicity, luminescence viability. inhibition, % at 5 µM. 290,000 compounds, 0.78% hits. AID 1825
KLF5 inhibitor = suppresses KLF5 promoter-driven expression; DLD-1 KLF5 promoter-luciferase reporter, luminescence; inhibition, % at 5 µM; 290,000 compounds, 0.23% hits;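 active = inhibition above a per-plate limit of that plate's mean compound inhibition plus 3 SD, cut at about 60% in these data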;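 note: higher means less KLF5 promoter-driven luciferase light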
aSyn UTR inh = MLPCN primary screen, SNCA 5' untranslated region; inhibition, % (tested at 7.5 µM); 300,000 compounds, 0.82% hits; AID 1813; alpha-synuclein 5'UTR reporter, inhibitor activity; in the data active = inhibition above about 60%; inconclusive = no clear call, values can overlap the other calls;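 note: H4 neuroglioblastoma cells stably carrying SNCA 5'UTR luciferase fusion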
BaF3 tox = reduces parental Ba/F3 cell viability, JAK2V617F counter-screen. CellTiter-Glo ATP luminescence. inhibition, % at 5.6 µM. 220,000 compounds, 1.1% hits. AID 1486;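 active = inhibition above a per-campaign cutoff, the mean inhibition of all tested compounds plus 3 SD, cut at about 27% in these data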
Ba/F3 V617F tox = lowers viability of Ba/F3 cells expressing EpoR and JAK2V617F; inhibition, % at 5.6 µM; ATP luminescence; 220,000 compounds, 1.1% hits;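 active = inhibition above the campaign mean plus 3 SD over all tested compounds, cut at about 24% in these data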;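 note: cytokine-independent growth of Ba/F3 cells driven by EpoR plus mutant JAK2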
APP 5UTR inh = APP translation inhibition | SH-SY5Y APP 5'UTR-luciferase reporter, luminescence | inhibition, % at 2 µM | AID 1285 | 190,000 compounds, 0.82% hits;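 active = inhibition above a set limit, derived from the sample mean plus 3 SD, cut at about 45% in these data; inconclusive = one replicate passes the limit while the other fails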
IEC-6 cytotox cf = IEC-6 cytotoxicity, confirmation assay | shares compounds with IEC-6 cytotox | IEC-6 rat intestinal epithelial viability, luminescence | inhibition, % at 5 µM | 1,900 compounds, 63% hits | AID 1907
Hits are given with their value; . = inactive; ? = inconclusive; / = no result given. Cut-off read from the data, not from the text of the source, unless noted: active = inhibition above about 22%; inactive = the rest.

SMILES	IEC-6 cytotox	KLF5 inhibitor	aSyn UTR inh	BaF3 tox	Ba/F3 V617F tox	APP 5UTR inh	IEC-6 cytotox cf
Cc1ccc2c(CN(C)Cc3ccccc3)cc(=O)oc2c1C	55	.	.	/	/	/	33
COc1ccc(N2CCN(CCCn3c(=S)[nH]c4ncccc4c3=O)CC2)cc1	30	.	.	.	.	.	.
CCCCN(C1CCS(=O)(=O)C1)S(=O)(=O)c1cc(C)ccc1C (stereo unspecified)	/	/	.	/	/	/	/
COc1ccc(S(=O)(=O)N2CCCc3ccccc32)cc1[N+](=O)[O-]	59	.	.	/	/	/	44
COc1cccc(NC(=S)N(Cc2ccc(Cl)cc2)Cc2ccc(C(=O)O)cc2)c1	.	.	.	.	.	.	/
Cc1nc(NCC2CCCO2)c2nnn(Cc3c(F)cccc3Cl)c2n1 (stereo unspecified)	.	.	.	.	.	.	/
COc1cc2nc(=S)n3[nH]c(CCn4nc(C)cc4C)nc3c2cc1OC	53.3	.	.	.	.	.	.
CCOC(=O)N1CCN(C(=O)c2ccc(Cn3c(=S)[nH]c4ccc(Br)cc4c3=O)cc2)CC1	.	.	.	/	/	/	/
CCN1/C(=C/C=C/C=C/C=C/c2sc3ccccc3[n+]2CC)Sc2ccccc21	.	.	.	/	/	/	/
Cc1ccc2ncnc(Nc3cccc([N+](=O)[O-])c3)c2c1	31	.	.	/	/	/	63
CCCSc1nsc(SCCC)c1C#N	.	.	.	.	.	.	/
Cc1ccc(C(=O)c2cc([N+](=O)[O-])ccc2N2CC(C)OC(C)C2)cc1 (stereo unspecified)	.	.	.	.	.	.	/
Cc1ccc(S(=O)(=O)/N=C2/C=C(Sc3ncn[nH]3)C(=O)c3ccccc32)cc1	26	.	/	72	73	64	.
CCc1nnc(NC(=O)CC(C)c2ccccc2)s1 (stereo unspecified)	.	.	.	/	/	/	/
CCN(CC)C(=O)Oc1ccc(Cl)c2cccnc12	.	.	.	.	.	.	/
Cc1cc(C)cc(NC(=O)c2ccc([N+](=O)[O-])o2)c1	103	.	.	59	95	71	24
O=C(CCNC(=O)c1ccc(Br)cc1)Nc1ccc(S(=O)(=O)Nc2ncccn2)cc1	/	/	.	/	/	/	/
O=[N+]([O-])CC(c1ccc(F)cc1)c1c[nH]c2ccccc12 (stereo unspecified)	46.7	.	.	/	/	/	29.3
COc1ccc(NC(=O)/C(Cl)=C(/Cl)S(=O)Cc2ccc(Cl)cc2)cn1 (stereo unspecified)	42	.	/	86	100	96	56
CC(=O)Nc1nc(-c2ccc3c(c2)CCN3C(=O)C2CC2)c(C)s1	49	.	.	/	/	/	.
CCOc1ccccc1NC(=O)C1CCN(c2nc(-c3ccc(OC)cc3)no2)CC1	.	.	.	/	/	/	/
COc1cc(/C=C/C(=O)O)cc(S(=O)(=O)Nc2ccc3nc(SC)sc3c2)c1OC	.	.	.	.	.	.	/
CCOc1ccc(S(=O)(=O)N(CC)CC)cc1NC(=O)CSCc1c(C)noc1C	/	/	.	/	/	/	/
COC(=O)c1c(NC(=O)c2ccc([N+](=O)[O-])o2)sc2c1CCN(C(C)C)C2	96	.	105	/	/	/	60
Cc1ccc(-n2c(Cl)c(Cl)nc(Cl)c2=O)cc1	41.1	.	/	57.8	96.3	96.8	40.4
SMILES	IEC-6 cytotox	KLF5 inhibitor	aSyn UTR inh	BaF3 tox	Ba/F3 V617F tox	APP 5UTR inh	IEC-6 cytotox cf
CCC[C@@H](CN[C@@H](CNC)C(C)C)NCCCCc1ccccc1	44	.	.	/	/	/	66
O=C(CSc1cccc[n+]1[O-])Nc1ccccc1Oc1ccccc1	24	.	.	.	.	.	.
CCN1CCN(Cc2ccc(NC(=O)c3ccc(C)c(NC(=O)C(=O)c4c[nH]c5ccccc45)c3)cc2C(F)(F)F)CC1	54.8	.	111.6	/	/	/	.
O=C(NNc1cc(N2CCOCC2)nc(N2CCOCC2)n1)c1ccc(Cl)c(Cl)c1	.	.	.	.	.	.	/
Cc1ccc(NC(=O)C[n+]2cc(-c3ccccc3)n3c2CCC3)cc1	.	.	.	.	.	/	/
Cc1cc(C(=O)COC(=O)c2ccccc2Br)c(C)n1CC1CCCO1 (stereo unspecified)	.	.	.	.	.	/	/
CCOc1ccc(CCNC(=O)Cc2ccc(NC(=O)C3=C(C)OCCS3)cc2)cc1	.	.	.	/	/	/	/
COc1ccc(Cn2cnc3c(N)c(C)c(C)cc32)cc1	.	.	.	.	.	.	/
N#CC1=C(SCC(=O)Nc2ccc(C(=O)O)cc2)NC(=O)CC1c1ccco1 (stereo unspecified)	.	.	.	.	.	/	/
CCC1CN(C(=O)Nc2ccc(C)cc2)c2cc(C)ccc2O1 (stereo unspecified)	.	.	.	.	.	.	/
C/C(=N/NC(=O)c1ccncc1)c1ccccc1	.	.	.	/	/	/	/
O=C(c1ccccc1-c1ccccc1)N1CCN(c2ccccn2)CC1	34	.	.	55	75	46	39
CC(=O)NC1=C(N(C)C2CCS(=O)(=O)C2)C(=O)c2ccccc2C1=O (stereo unspecified)	.	.	.	.	.	.	/
COc1ccc(NC(=O)/C(Cl)=C(/Cl)S(=O)(=O)Cc2ccccc2)cn1	31	.	.	31	73	77	47
Cc1cc(NCCCn2ccnc2)n2ncc(-c3ccc(Cl)cc3)c2n1	33.3	.	?	.	.	.	26.8
CCCCC1(c2ccc(F)cc2)NC(=O)N(CC(=O)N2CCN(C(=O)c3ccco3)CC2)C1=O (stereo unspecified)	.	.	.	/	/	/	/
N#Cc1ccc(CN2CCN(C(=O)CC(NC(=O)c3ccccc3)c3ccccc3)CC2)cc1 (stereo unspecified)	.	.	.	/	/	/	/
Cc1ccc(NC(=O)c2ccc(OCC3CCCO3)cc2)nc1 (stereo unspecified)	/	/	.	/	/	/	/
COc1ccc(C)cc1NS(=O)(=O)c1ccc(-c2cnc(C3CC3)o2)cc1	90	.	102	/	/	/	62
CCOc1ccc(N(CC(=O)Nc2ccc(C)c(C)c2)S(=O)(=O)c2c(C)noc2C)cc1	.	.	.	.	.	.	/
Cc1ccc(C(=O)CCNc2ccc(F)c(Cl)c2)o1	30.8	.	.	57.7	46.4	.	34.3
Cc1ccc(N(C)S(=O)(=O)c2ccc(-c3cnc(C4CC4)o3)cc2)cc1	76	.	84	/	/	/	55
Cc1ccc2oc(/N=C(\N)NC(=O)C3CC3)nc2c1	32	.	.	29	38	/	31
Cc1cccc(OCC(=O)Nc2cc(C)c(C)cc2O)c1	.	.	.	.	.	.	/
O=[N+]([O-])c1ccc(Cl)c(C2Nc3cccc4cccc(c34)N2)c1	69.7	.	.	102.5	100.1	.	35.2
SMILES	IEC-6 cytotox	KLF5 inhibitor	aSyn UTR inh	BaF3 tox	Ba/F3 V617F tox	APP 5UTR inh	IEC-6 cytotox cf
O=C(COc1ccccc1Cl)Nc1ccc(S(=O)(=O)Nc2ccccn2)cc1	.	.	.	/	/	/	/
CC1=Nc2cc(C(=O)O)ccc2Sc2ccc(Br)cc21	.	.	/	.	.	.	/
COc1ccc(S(=O)(=O)N2N=C(C)Oc3ccccc3C2=O)cc1	67.5	.	.	76.2	85.5	85.0	45.4
Cc1cc(-c2ccccc2)nc(N2CCN(c3ccccn3)CC2)n1	26	.	.	.	.	.	41
COC(=O)Cc1c(C)c2ccc(OCc3nn[nH]n3)c(C)c2oc1=O	.	.	.	.	.	.	/
O=c1c2ccccc2nc(SCCN2CCCCC2)n1CCc1ccccc1	22	.	.	.	.	.	.
Cc1ccc(/C=N/NC(=O)c2cc(-c3ccncc3)nc3ccccc23)o1	65	.	.	/	/	/	45
Nc1nnc(CC(=O)N/N=C/c2ccccc2OCc2ccccc2F)s1	.	.	.	.	.	/	/
